This is an account of results in PubChem BioAssay (NCI).

This is part of a sample that, as a whole, favours compounds with a hit. Of some 83,000 tested, about 20% had one in any assay.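 The test compound was applied at a single concentration to cells in 96-well plates for 48 hours, and percent growth was recorded.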 Values without a mark were called inactive. The source made the active and inactive calls. How the source made its calls: active means growth percent below 10; inactive means the rest.

Common to all, as to test: NCI-60 one-dose screen, 48 h (100 = growth as untreated, 0 = no growth, -100 = all killed)
Assay [1] deals with DU-145 prostate. Conditions: 10 µM unless noted.
Assay [2] has as its system K-562 leukemia. Conditions: 10 µM unless noted.
Assay [3] has as its system MALME-3M melanoma. Conditions: 10 µM unless noted.
In assay [4] the test system is MDA-MB-231 breast. The note with it: 10 µM unless noted.
The subject of assay [5] is RXF 393 renal. The note with it: 10 µM unless noted.
Assay [6] relates to SF-268 CNS. The note with it: 10 µM unless noted.
Assay [7] deals with SF-295 CNS. The note with it: 10 µM unless noted.
Assay [8] concerns SF-539 CNS. The note with it: 10 µM unless noted.
Assay [9] has as its system UACC-257 melanoma. Conditions: 10 µM unless noted.
Assay [10] relates to M14 melanoma. Conditions: 10 µM unless noted.
In assay [11] the test system is HCT-15 colon. The note with it: 10 µM unless noted.
Assay [12] concerns HT29 colon. Conditions: 10 µM unless noted.
Assay [13] concerns SNB-75 CNS. Conditions: 10 µM unless noted.
Assay [14] concerns U251 CNS. Conditions: 10 µM unless noted.
In assay [15] the test system is PC-3 prostate. The note with it: 10 µM unless noted.
In assay [16] the test system is SK-MEL-5 melanoma. Conditions: 10 µM unless noted.
In assay [17] the test system is UACC-62 melanoma. Conditions: 10 µM unless noted.
Assay [18] relates to LOX IMVI melanoma. The note with it: 10 µM.
Assay [19] relates to SK-MEL-28 melanoma. The note with it: 10 µM unless noted.
The subject of assay [20] is SNB-19 CNS. Conditions: 10 µM unless noted.

Regarding `COc1ccc(N2N=C(c3ccc4c(c3)OCO4)CC2c2cccc(NC(=O)CCCNS(=O)(=O)c3ccc(F)cc3)c2)cc1` (centres undefined), the growth was 80.3% in assay [1]; 35.5% in [2]; 77.6% in assay [3]; 50.2% in assay [4]; 66.9% in [5]; 52.8% in [6]. Besides, the growth in [7] is 49.2%; in [8] it was 74.9%; in [9] it was 75.7%; in assay [10], 49.5%; in assay [11], 57.8%; in assay [12], 61.3%. Moreover, the growth is 50.6% in [13]; 59.2% in [14]; 42.5% in assay [15]; 48% in [16]; 66.4% in assay [17]; 66.4% in assay [18]. Also, the growth in [19] was 75.4%.
As for `O=C(c1ccc(Cl)cc1)c1ccc(OCCCN2CCN(c3ccncc3)CC2)cc1`, the growth is 62.1% in assay [1]; 1.45% (active) in assay [2]; -54.1% (active) in assay [3]; 17.2% in assay [4]; 32.8% in assay [5]; 73.2% in assay [6]. Further, the growth was 17.6% in [7]; 16.7% in [8]; 42.4% in assay [9]; -36.2% (active) in assay [10]; -18.6% (active) in [11]; 11.2% in assay [12]. Besides, the growth in [13] was 69.4%; in [14], 28.6%; in [15], 26.9%; in assay [16], -47.7% (active); in assay [17] it was -63.5% (active); in assay [18], 10.1%. The growth in assay [19] was 14.8%.
Turning to `CC1(C)CC[C@]2(C(=O)Nc3ccccc3)CC[C@]3(C)C(=CCC4[C@@]5(C)C[C@@H](O)[C@H](O)[C@@](C)(CO)C5CC[C@]43C)C2C1` (some centres undefined), the growth in assay [1] is 76.8%; in [2], 33.3%; in assay [3] it was 73.9%; in assay [4], 53.5%; in [5] it was 17.6%; in assay [6] it was 61.2%. For the same compound, the growth was 50.4% in assay [7]; 63% in assay [8]; 65.6% in [9]; 56.1% in assay [10]; 42.5% in [11]; 22.1% in assay [12]. Besides, the growth is 85.5% in [13]; 51.1% in [14]; 20.4% in assay [15]; 20.2% in [16]; 57.5% in assay [17]; 53.1% in assay [18]. The growth in [19] was 70.6%.
As for `Cc1cc2nc3c([nH]c2cc1C)c1ccc(=O)cc1n3CCN(C)C`, the growth was 28.8% in [1]; 9.48% (active) in [2]; 27.2% in assay [3]; 38.7% in [4]; 57.8% in assay [5]; 61% in [6]. Further, the growth in [7] was 27%; in assay [8] it was 26.4%; in assay [9], 64%; in assay [10], 43.8%; in assay [11] it was 19.3%; in assay [12], 23.4%. The growth was 63.2% in assay [13]; 38.2% in assay [20]; 40% in [14]; 41.5% in [16]; 65.8% in assay [17]; 51.4% in assay [19].
Take `CCN(CC)c1ccnc(CNCCSC(c2ccccc2)(c2ccccc2)c2ccc(C)cc2)c1`: the growth was -59.7% (active) in [1]; -45.1% (active) in [2]; -93.1% (active) in assay [3]; -97.7% (active) in [4]; -87.5% (active) in assay [5]; -55.8% (active) in assay [6]. The growth was -97% (active) in [7]; -97.5% (active) in assay [8]; -90.1% (active) in [9]; -87.2% (active) in assay [10]; -92.4% (active) in [11]; -80.5% (active) in assay [12]. Further, the growth in [13] is -51.2% (active); in assay [14], -93% (active); in assay [15] it was -76.6% (active); in assay [16], -99.6% (active); in assay [17], -96.2% (active); in assay [18], -99.6% (active). The growth in assay [19] is -97.5% (active).
Regarding `COc1ccc(-c2nc3ccc(C(=O)NN4C(=O)c5ccc([N+](=O)[O-])cc5C4=O)cc3[nH]2)cc1`, the growth was 109% in assay [1]; 102% in assay [2]; 87.9% in assay [3]; 90.1% in [4]; 68.4% in [5]; 105% in assay [6]. In addition, the growth was 88.2% in assay [7]; 91.1% in assay [8]; 94.2% in [9]; 93.7% in assay [10]; 95.9% in assay [11]; 87.1% in [12]. In addition, the growth in assay [13] was 83.3%; in assay [14], 97%; in assay [15] it was 90.5%; in [16] it was 83.1%; in [17] it was 80.2%; in [18], 87.1%. In assay [19], the growth is 95.6%.
As for `CC(=O)OC[C@@]1(C)C2CC[C@]3(C)C(CC=C4C5CC(C)(C)CC[C@]5(C(=O)Nc5cccc(C)c5)CC[C@]43C)[C@@]2(C)C[C@@H](OC(C)=O)[C@@H]1OC(C)=O` (some centres undefined), the growth in assay [1] was 48.3%; in assay [2], 21.5%; in [3], 61.3%; in assay [4] it was 67.7%; in assay [5], 85.4%; in assay [6], 56.2%. In addition, the growth is 27.4% in [7]; 42% in [8]; 24.7% in [9]; 49.8% in [10]; 30.9% in [11]; 25.5% in [12]. For the same compound, the growth in assay [13] was 67.9%; in assay [14] it was 40.6%; in assay [15], 29.4%; in [16], 3.77% (active); in assay [17], 45.4%; in assay [18], 11.6%. Also, the growth in assay [19] was 62.3%.
With `Cc1ccc(C(SCCNCc2cc(N(C)C)ccn2)(c2ccccc2)c2ccccc2)cc1`, the growth in assay [1] is -8% (active); in [2] it was -42.7% (active); in assay [3] it was -94.4% (active); in assay [4], -56.9% (active); in assay [5], -47.3% (active); in assay [6], -2.09% (active). The growth in [7] is -96.1% (active); in [8] it was -99.1% (active); in [9], -65.4% (active); in assay [10], -84.3% (active); in [11], -68.8% (active); in [12], -77.2% (active). The growth in assay [13] is 8.64% (active); in assay [14], -89.3% (active); in assay [15] it was -43.4% (active); in assay [16], -100% (active); in [17], -64.4% (active); in assay [18], -100% (active). The growth in [19] is -95.3% (active).
Take `CC(=O)OC[C@@]1(C)C2CC[C@]3(C)C(CC=C4C5CC(C)(C)CC[C@]5(C(=O)Nc5ccc(F)cc5)CC[C@]43C)[C@@]2(C)C[C@@H](OC(C)=O)[C@@H]1OC(C)=O` (some centres undefined): the growth in [1] is 47.4%; in assay [2], 22.4%; in assay [3], 58.2%; in [4], 65.5%; in assay [5] it was 87.4%; in assay [6], 57.4%. Besides, the growth in assay [7] was 23.4%; in assay [8], 40.2%; in assay [9], 26.8%; in assay [10], 48.1%; in [11], 33.8%; in [12], 34.7%. Further, the growth is 54.4% in assay [13]; 40.3% in assay [14]; 34.5% in assay [15]; 8.24% (active) in assay [16]; 30.3% in [17]; 11.1% in [18]. The growth in [19] is 58.6%.
Regarding `Cc1cc(=O)oc2cc(OCCOc3ccc(/C=C/C(=O)Nc4ccccc4N)cc3)ccc12`, the growth is 35.9% in assay [1]; 21.1% in assay [2]; 48.6% in assay [3]; -16.1% (active) in assay [4]; 31% in assay [5]; 27.9% in assay [6]. Also, the growth in [7] was 30.6%; in assay [8], 18.9%; in assay [9], 30.3%; in [10], 54.2%; in [11] it was 39.7%; in assay [12], 30.5%. Moreover, the growth in assay [13] was 36.6%; in [14], 30.7%; in [15], 32.1%; in assay [16] it was -87.6% (active); in assay [17], 33.2%; in assay [18] it was -73.2% (active). The growth in assay [19] is 39.9%.
As for `COc1ccc(-c2ccnc(SCc3cc4cc(Cl)ccc4[nH]c3=O)n2)cc1`, the growth is 35.6% in assay [1]; 79.1% in [2]; 27.9% in [3]; 26.9% in assay [4]; -10.7% (active) in assay [5]; 0.935% (active) in [6]. In addition, the growth in assay [7] was 26.5%; in [8], 46.2%; in assay [9], 72.1%; in assay [10], 73.8%; in [11] it was 80.8%; in [12], 84.7%. For the same compound, the growth in assay [13] is -7.9% (active); in assay [14], 0.922% (active); in [15], 29.6%; in assay [16] it was 37.4%; in [17], 42.5%; in [18], 80.9%. The growth in assay [19] is 64.3%.
Consider `O=c1[nH]c2ccccc2cc1CSc1nccc(-c2ccc3ccccc3c2)n1`, for which the growth was 81% in assay [1]; 10.1% in [2]; 86.3% in assay [3]; 58.2% in assay [4]; 59.1% in [5]; 85.4% in assay [6]. The growth in assay [7] is 70.8%; in assay [8], 71.2%; in [9] it was 99.3%; in [10] it was 56.1%; in assay [11], 29%; in assay [12], 44.3%. The growth in assay [13] was 86.6%; in assay [14], 65.2%; in [15], 50%; in assay [16] it was 57.2%; in [17], 60.9%; in [18], 67.1%.
Regarding `Nc1cccc(SCc2cc3ccccc3[nH]c2=O)c1`, the growth in assay [1] is 58.7%; in assay [2], 9.64% (active); in assay [3], 72%; in [4] it was 57.2%; in [5], 81.5%; in assay [6], 47.7%. In addition, the growth is 19.3% in assay [7]; 59.9% in [8]; 48.5% in [9]; 20.5% in assay [10]; 43.3% in assay [11]; 65.7% in assay [12]. Further, the growth is 83.1% in [13]; 64.1% in [14]; 63% in assay [15]; -4.45% (active) in assay [16]; 4.09% (active) in assay [17]; 9.48% (active) in assay [18]. Also, the growth in assay [19] is 61.6%.
Take `Cc1cc(=O)oc2cc(OCCCOc3ccc(/C=C/C(=O)Nc4ccccc4N)cc3)ccc12`: the growth was 33.1% in assay [1]; 18.2% in assay [2]; 42% in [3]; -2.67% (active) in assay [4]; 49.5% in assay [5]; 21.9% in assay [6]. Further, the growth in [7] is 27.4%; in assay [8], 1.75% (active); in assay [9] it was 38.2%; in assay [10], 41.8%; in [11], 38%; in [12], 37.4%. For the same compound, the growth in assay [13] was 36.2%; in [14] it was 32.2%; in assay [15], 32%; in [16], -91.2% (active); in [17], 21%; in [18] it was -76.5% (active). Further, the growth in assay [19] is 32%.
